Shown are actives, neighbours in structure and some others; about 1.8% of the full set was active somewhere.
S1P2 blocker = antagonists of human S1P2 receptor. O95136. cell-based S1P2 antagonist assay, inhibition at 5 uM. inhibition, % at 5 µM. 97,000 compounds, 0.21% hits. AID 736; in the data active = inhibition above about 45%;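 note: CRE beta-lactamase reporter cells expressing human S1P2 stimulated with S1P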
S1P2 agonist = agonists of human S1P2 receptor | AID 729 | O95136 | S1P2-expressing cell line, agonist reporter read-out | 97,000 compounds, 0.46% hits | activation, % at 4.5 µM; in the data active = activation above about 16%
MRP1 act = activators of MRP-1; H69AR cells + doxorubicin, viability rescue, CellTiter-Glo; viability increase, % at 10 µM; 140,000 compounds, 0.61% hits; AID 799;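 active = viability gain under doxorubicin at or above a set limit, the compound median plus 3 SD, cut at about 4.7% in these data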;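 note: MRP-1 overexpressing cells given doxorubicin 25 µM after compound pretreatment; 18-22 h compound pretreatment then 72 h with doxorubicin before readout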
MRP resist rev = reverses drug resistance mediated by MRP; H69AR cells + 2 uM doxorubicin, CellTiter-Glo, 72 h; differential viability (reversal), % at 10 µM; 85,000 compounds, 0.04% hits; AID 602;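 active = viability drop by adding the cancer drug above about 55%, with treated viability meeting a 40% cutoff, limit read from the data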;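 note: larger differential means the compound sensitizes cells more to doxorubicin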
GALR2 antag = antagonists of human galanin receptor 2 (GALR2) | 140,000 compounds, 0.39% hits | inhibition, % at 4 µM | GALR2-expressing cells, antagonist mode | O43603; in the data active = inhibition above about 27%;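 note: cells stimulated with galanin 1-16 at roughly its EC80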
Target sequence (O43603 whole entry, looked up): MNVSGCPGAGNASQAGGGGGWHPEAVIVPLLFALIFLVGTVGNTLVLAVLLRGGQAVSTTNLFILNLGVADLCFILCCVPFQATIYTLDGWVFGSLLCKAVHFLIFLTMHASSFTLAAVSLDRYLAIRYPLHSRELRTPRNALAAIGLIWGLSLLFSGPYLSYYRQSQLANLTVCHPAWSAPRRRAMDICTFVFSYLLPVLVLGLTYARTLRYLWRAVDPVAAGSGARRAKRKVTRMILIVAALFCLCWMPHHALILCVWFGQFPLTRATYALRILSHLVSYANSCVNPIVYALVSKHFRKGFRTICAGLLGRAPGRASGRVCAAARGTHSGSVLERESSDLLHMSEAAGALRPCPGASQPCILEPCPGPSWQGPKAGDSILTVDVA
GALR2 ag = activates the human galanin receptor 2. GALR2-expressing cells, agonist activation read-out. activation, % (no concentration beside the values). 140,000 compounds, 0.48% hits. AID 803; in the data active = activation above about 5%, passing the limit was not always enough
Hits are given with their value; - = inactive; . = no result shown.

SMILES | S1P2 blocker | S1P2 agonist | MRP1 act | MRP resist rev | GALR2 antag | GALR2 ag
CCOC(=O)C1=C(C)Nc2ncnn2C1c1ccc(N(C)C)cc1 (stereo not given) | . | . | - | - | - | -
O=[N+]([O-])c1ccc(O)c(/C=N/Nc2ccccn2)c1 | . | . | - | . | - | 6.2
COc1cc(-c2nnc(COC(=O)c3c4c(nc5ccccc35)CCCC4)o2)cc(OC)c1OC | - | 42.8 | - | . | - | -
COc1ccc(NC(=O)Cn2nnc(C(=O)NCc3ccccc3OC)c2N)cc1Cl | 47.4 | - | - | . | - | -
Cc1onc(-c2ccccc2Cl)c1C(=O)OCC(=O)Nc1ccc2c(c1)OCO2 | . | . | 5.7 | - | - | -
NC(=O)c1ccc(NC(=O)COC(=O)c2c3c(nc4ccccc24)/C(=C\c2cccs2)CCC3)cc1 | . | . | - | . | - | -
Cc1cccc(N2CCCC2=Nc2ccc(Br)cc2C#N)c1 | - | - | - | . | - | -
O=C1CSC(=NC(=O)c2ccccc2)N1 | - | - | 6.2 | - | - | -
COC(=O)c1ccc(COc2cc(O)c3c(c2)OC(C)(C)CC3=O)cc1 | - | - | 6.1 | - | - | -
CCCCCOc1ccc(/C=c2\sc3nc(=O)c(-c4ccccc4)nn3c2=O)cc1OC | . | . | - | . | - | -
Oc1ccc(-c2nc(-c3ccc(O)c(O)c3)cs2)cc1 | . | . | 9.1 | - | - | -
O=C(CCCn1c(=S)[nH]c2cc3c(cc2c1=O)OCO3)N1CCN(c2ccc(F)cc2)CC1 | - | - | - | - | - | -
Nc1ccc(C(=O)OCC(=O)N2c3ccccc3Sc3ccccc32)cc1[N+](=O)[O-] | . | . | 8.7 | . | - | -
O=C1CC(N2CCN(c3nc4ccccc4s3)CC2)C(=O)N1c1ccc(F)cc1 (stereo not given) | - | - | 4.9 | - | - | -
CC(CSc1nc2ccccc2s1)Cn1c(N2CCCC2)nc2c1c(=O)[nH]c(=O)n2C (stereo not given) | - | 30 | - | . | - | -
O=C(Oc1ccc(Cl)c2cccnc12)C12CC3CC(CC(C3)C1)C2 | . | . | - | . | - | -
CCOC(=O)CN(C(=O)CSc1nnc(COc2ccc(OC)cc2)n1C)c1ccccc1 | - | 96.0 | 5.6 | - | - | -
O=C(Nc1nnc(C(F)(F)F)s1)C1COc2ccccc2O1 (stereo not given) | - | - | 5.3 | - | - | -
CC(C)C1N=C2c3ccccc3N=C(SCc3cc(=O)n4ccccc4n3)N2C1=O (stereo not given) | - | - | . | - | - | -
Cc1sc2ncnc(NCC(C)(C)N3CCOCC3)c2c1C | 64.1 | - | - | - | - | -
Cc1ccc2c(c1)[nH]c1c(N3CCN(Cc4ccccc4)CC3)ncnc12 | 70.0 | - | - | - | - | -
CCSc1ccc(-c2nn(-c3ccccc3)cc2/C=C(/C#N)C(=O)NC)cc1 | . | . | - | . | - | 26
O=C(NC1CCCC1)C1C2C=CC(C2)C1C(=O)N1CCOCC1 (stereo not given) | - | - | - | - | - | -
CCCCNS(=O)(=O)c1ccc2nc(-c3cccs3)cc(C(=O)NCC(OC)OC)c2c1 | . | . | - | . | - | -
O=c1c(Cc2ccc(F)cc2)c(O)ccn1Cc1ccc(Cl)cc1Cl | - | - | - | . | - | -
SMILES | S1P2 blocker | S1P2 agonist | MRP1 act | MRP resist rev | GALR2 antag | GALR2 ag
COc1ccc(/C=N/Nc2cc(N(C)C)nc(N(C)C)n2)cc1 | . | . | - | . | - | -
Cc1ccc(NS(=O)(=O)c2ccc(NC(=O)c3cccc(NC(=O)C(C)C)c3)cc2)cc1 | - | - | - | . | - | -
Cc1ccc(S(=O)(=O)Nc2c(C)[nH]c(=O)[nH]c2=O)cc1C | . | . | - | . | - | 5.9
CCCOc1ccc(CSc2nc3ccccc3[nH]2)cc1 | 48.4 | - | - | . | - | -
O=C1Nc2ccc(Cl)cc2/C1=C/C1CC=CCC1 (stereo not given) | . | . | - | . | - | 5.0
CC1N=C2c3ccccc3N=C(SCc3cc(=O)n4cc(Cl)ccc4n3)N2C1=O (stereo not given) | - | 25 | - | - | - | -
O=C(Nc1ccc(O)cc1)C1CC=CCC1 (stereo not given) | - | - | - | - | - | -
Cn1c(COc2ccccc2)nnc1SCc1nc2ccccc2[nH]1 | - | - | - | - | - | -
CC1(C)CC(NC(=O)C23CCC(C)(/C(=N/O)C2)C3(C)C)CC(C)(C)N1 (stereo not given) | - | - | . | - | - | -
COc1cccc(/C=N/NC(=O)C(=O)NCc2ccco2)c1O | - | - | 6.0 | . | - | -
CCCCN(CCCC)CCNC(=O)Cc1nc2c(c(=O)[nH]c(=O)n2C)n1C | - | - | - | - | - | -
CCN1C=C(C(=O)OC)C(c2cccc(C)c2)C(C(=O)OC)=C1 | - | - | - | - | - | 14.0
CCc1nc2c(sc3nc(N4CCOCC4)c4c(c32)CC(C)(C)OC4)c(=O)o1 | . | . | . | - | . | .
O=C(Nc1nc(-c2cccc([N+](=O)[O-])c2)cs1)C(c1ccccc1)c1ccccc1 | - | - | 8.9 | . | - | -
COC(=O)c1ccccc1OC(=O)c1ccc(Br)o1 | - | - | - | - | - | -
Nc1ccc(C(=O)OCC(=O)N2CCc3ccccc3C2)cc1[N+](=O)[O-] | . | . | - | . | - | -
O=C(CCCn1c(=S)[nH]c2cc3c(cc2c1=O)OCO3)N1CCN(c2ccccc2F)CC1 | - | 31.5 | - | - | - | -
COc1ccc(CCCC(=O)Nc2ccccc2F)cc1 | . | . | - | . | - | -
CCOc1ccc(NC(=O)CCN2CCN(S(=O)(=O)c3ccc(Cl)cc3)CC2)cc1 | - | - | - | - | - | 269
COc1ccc(C(=O)Nc2ccccc2Cc2ccccc2)c(OC)c1 | . | . | 5.3 | . | - | -
COc1ccc(C(NC(=O)/C=C/c2ccco2)c2ccc(OC)cc2)cc1 | . | . | - | . | - | -
Cc1ccc(-c2oc3ccccc3c(=O)c2O)cc1 | . | . | - | - | - | -
CN1CCC(N(C)CC(=O)Nc2cccc(Oc3ccccc3)c2)CC1 | - | - | - | - | - | -
CCCCCOc1ccc(CSc2ncn[nH]2)cc1 | - | - | 6.3 | - | - | -
CCOC(=O)C1=C(C)Nc2ncnn2C1c1cccnc1 (stereo not given) | - | - | 177.3 | - | - | -
SMILES | S1P2 blocker | S1P2 agonist | MRP1 act | MRP resist rev | GALR2 antag | GALR2 ag
CCCOc1ccc(C2C(C(=O)OC)=C(C)N=C3SCCC(=O)N32)cc1OCC (stereo not given) | - | 25.3 | - | - | - | -
Cc1nn(Cc2ccccc2)c(C)c1NC(=O)c1noc2c1CCc1ccccc1-2 | - | - | 6.5 | - | - | -
COc1ccc(OC)c(C2=Nn3c(nnc3C3CCCCC3)SC2)c1 | - | - | - | - | - | -
O=C(CC1SC(=O)N(Cc2ccc(Cl)cc2)C1=O)Nc1nccs1 (stereo not given) | . | . | 12.2 | . | - | -
N/C(=N\OC(=O)Oc1ccccc1)c1cccc([N+](=O)[O-])c1 | . | . | - | . | - | -
N#Cc1ccc(N2C(=O)[C@@H]3C(C(=O)c4ccc5ccccc5n4)=NN[C@@H]3C2=O)cc1 | . | . | 9.3 | . | - | -
CN1/C(=C\C(=O)c2ccco2)C(C)(C)c2ccccc21 | - | 17.6 | - | - | - | -
COC(=O)c1nn(-c2ccccc2)c(=O)cc1Oc1ccccc1 | - | - | - | . | - | -
O=C(c1ccc(-c2cccc(Cl)c2)o1)N1CCN(c2ccc([N+](=O)[O-])cc2)CC1 | . | . | 4.7 | . | - | -

Assay outcomes as filed in PubChem.
